# Experimental data from PubChem BioAssay AID624305 (National Center for Advancing Translational Sciences (NCATS), 2012).
# Results filed as inconclusive are left out. A call without a number means that no potency is given here. Values without a mark were called inactive. Activity calls are given as the source filed them. Calls come from the whole dose curve; as a rule, active = well fitted activation curve with a large enough effect; inconclusive = small, poorly fitted or top-dose-only effect; inactive = no such curve, though single readings can be large or run the other way.
# Assay: qHTS assay for re-activators of p53 using a Luc reporter: Hit Validation; note: nearly all actives have a fitted effect of over 75% in size
# Summary of the method: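 H1299 (p53-null) cells stably carrying p53-A138V and a BP100-luciferase reporter, 1000 cells/well, treated 24 h at 37 deg C. Compounds at several concentrations, 1:5 dilution; nocodazole control; luminescence read after 10 min with detection reagent.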
# Potency is the fitted concentration of half-maximal effect.
Compound,Potency,activation
N#CC1(c2ccc(NC(=O)c3ccccc3F)cc2)CCCC1,1.64 µM (active),–
N#Cc1nc(COc2ccccc2)oc1N1CCOCC1,inactive,–
Cc1cc(NC(=O)c2c(F)c(F)c(F)c(F)c2F)no1,inactive,–
O=C(c1cccc(Br)c1)c1coc2ccc(O)cc12,23.1 µM (active),–
Clc1ccccc1Nc1nc2ccccc2o1,5.17 µM (active),–
O=C(CCC1CCCC1)Nc1ccc(Br)cn1,11.6 µM (active),–
CC(C)CNC(=S)Nc1ccc(Oc2ccccc2)cc1,inactive,–
CCOC(=O)NC1(Nc2ccc(C)cc2)Oc2ccccc2O1,16.4 µM (active),–
OCCNc1nc(NCc2ccccc2)c2ccccc2n1,–,-3.8% [at 9.22 µM]
Cc1ccc(NC(=O)c2ccc3nc[nH]c3c2)cc1C,23.1 µM (active),–
C/C(=N/NC(=S)Nc1ccccc1)c1ccc2c(c1)OCO2,inactive,–
COc1ccc(C(=O)C(CN2CCCC2)c2ccccc2)cc1 (configuration not stated),inactive,–
Cc1ccc(C(=O)Nc2ncc3c(n2)CC(c2ccco2)CC3=O)cc1 (configuration not stated),inactive,–
Cc1ccc(C(=O)CN2C(=O)NC3(CCCCC3C)C2=O)s1 (configuration not stated),inactive,–
O=C(NC(=S)Nc1cccc(O)c1)C1CCCCC1,14.6 µM (active),–
Brc1ccc(-c2nc3ccccc3s2)s1,3.26 µM (active),–

Compound,Potency,activation
COc1ccc(-n2cc(-c3ccccc3)[nH]c2=S)cc1,11.6 µM (active),–
Cc1cc(C)cc(OCC(=O)NNC(=O)c2ccccn2)c1,inactive,–
CCCCc1ccc(NC(=S)Nc2ccc(Nc3ccc(OC)cc3)cc2)cc1,inactive,–
Cc1ncsc1C(=O)Nc1nc2c(s1)CCCC2,1.84 µM (active),–
O=C(COC(=O)c1cc2ccccc2oc1=O)Nc1cccc(S(=O)(=O)N2CCCCCC2)c1,inactive,–
COc1cccc(NC(=O)CCN2CCOCC2)c1,inactive,–
CCCN(C(=O)c1cccc(S(=O)(=O)N2CCCc3ccccc32)c1)C1CCS(=O)(=O)C1 (configuration not stated),inactive,–
Cc1cc(F)ccc1NC(=O)Nc1ccc2c(c1)OCO2,inactive,–
O=C(CC1SC(N2CCCC2)=NC1=O)Nc1ccc(C(=O)Nc2ncccc2O)cc1 (configuration not stated),16.4 µM (active),–
COc1cc(CNC2CCCCCCC2)c(Br)cc1OCCO,inactive,–
O=C(C1CCCN1S(=O)(=O)c1ccc(Cl)cc1)N1CCOCC1 (configuration not stated),inactive,–
Cc1ccc2cc(CCNC(=O)c3ccco3)c(=O)[nH]c2c1C,2.31 µM (active),–
CCCSc1ccc2nc(-c3ccccc3)cn2c1,0.206 µM (active),–
C=CCOc1c(OC)cc(/C=N/Nc2cccc(C(=O)O)c2)c(Br)c1Br,13 µM (active),–
C=CCn1c(P(C)(=O)O)nc2ccccc21,inactive,–
c1ccc(-n2ncc3c(N4CCCCC4)ncnc32)cc1,1.16 µM (active),–
